Screening data as filed in PubChem.
Gal4-VP16 FLuc = counter-screen for ROR gamma inhibitors: Gal4-VP16 reporter | Drosophila S2 Gal4-VP16 UAS-luciferase, luminescence, 20 h | Potency, µM (doses to about 53.6 µM), actives largely listed as inhibitors | actives 3.5% (n = 310,000) | AID 2546;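 further: Gal4-VP16 expression switched on by copper sulfate through the metallothionein promoter; nearly all actives have a fitted effect of over 50% in size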
TRPV1 potentiator = enhances activation of the human vanilloid receptor TRPV1; potentiation, % at 8.33 µM; Q8NER1; TRPV1-expressing cells, Fluo-8 calcium influx, capsaicin EC20 potentiation; actives 0.02% (n = 320,000); in the data active means potentiation above about 80%; inconclusive means between about 30% and that limit
Target sequence (Q8NER1 whole entry, looked up): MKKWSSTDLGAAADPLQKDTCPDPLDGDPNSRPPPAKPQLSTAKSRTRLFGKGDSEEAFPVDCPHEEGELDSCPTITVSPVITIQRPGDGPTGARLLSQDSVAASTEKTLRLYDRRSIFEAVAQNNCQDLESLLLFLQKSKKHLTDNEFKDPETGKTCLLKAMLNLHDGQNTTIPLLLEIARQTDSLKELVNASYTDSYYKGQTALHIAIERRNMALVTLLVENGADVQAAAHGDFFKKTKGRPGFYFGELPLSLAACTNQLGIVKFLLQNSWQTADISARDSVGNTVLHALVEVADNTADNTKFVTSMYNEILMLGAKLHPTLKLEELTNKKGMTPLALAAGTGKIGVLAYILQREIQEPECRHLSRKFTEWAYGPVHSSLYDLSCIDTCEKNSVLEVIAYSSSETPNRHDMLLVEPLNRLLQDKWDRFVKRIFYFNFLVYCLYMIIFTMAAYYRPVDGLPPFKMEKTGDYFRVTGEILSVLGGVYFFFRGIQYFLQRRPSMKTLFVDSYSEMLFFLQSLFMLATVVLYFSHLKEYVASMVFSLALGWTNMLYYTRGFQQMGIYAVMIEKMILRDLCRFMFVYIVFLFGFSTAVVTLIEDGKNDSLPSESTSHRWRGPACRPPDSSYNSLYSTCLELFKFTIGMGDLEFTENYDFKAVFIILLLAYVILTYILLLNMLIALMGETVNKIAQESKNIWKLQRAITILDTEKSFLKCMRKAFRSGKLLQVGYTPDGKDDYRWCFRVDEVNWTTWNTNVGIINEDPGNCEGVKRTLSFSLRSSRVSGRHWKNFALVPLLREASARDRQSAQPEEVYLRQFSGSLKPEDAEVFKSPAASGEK
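Cells expressing TRPV1 were dye-loaded with Fluo-8 and read kinetically: 10 s baseline, 3 min after compound (agonist portion), then 2 min after EC20 capsaicin (allosteric enhancer portion). Calcium-bound dye fluorescence at 480/520 nm.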
RORgamma inh = ROR gamma (mouse) transcription inhibition; Drosophila S2 Gal4-RORgamma UAS-luciferase reporter, 20 h; Potency, µM (top dose mostly 53.6 µM), most hits filed as inhibitors; actives 5.4% (n = 310,000); further: nearly all actives have a fitted effect of over 60% in size
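Compounds are pin-transferred onto Drosophila Schneider cells expressing a copper-inducible Gal4–ROR gamma transactivation domain fusion. After 1 hr, copper sulfate is added to 700 uM final; luciferase is read 20 hr later.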
TRPV1 agonist = activates the human vanilloid receptor TRPV1. TRPV1-expressing cells, Fluo-8 calcium influx, agonist mode. activation, % at 8.33 µM. actives 0.19% (n = 320,000). AID 540275; in the data active means activation above about 80%; inconclusive means between about 30% and that limit
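Cells expressing TRPV1 were dye-loaded with Fluo-8 and read kinetically: 10 s baseline, 3 min after compound (agonist portion), then 2 min after EC20 capsaicin (allosteric enhancer portion). Calcium-bound dye fluorescence at 480/520 nm.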
uPA generation = cell surface uPA generation inhibition. actives 0.31% (n = 330,000). cell surface uPA generation assay, qHTS. AID 540303. Potency, µM (doses to about 38.3 µM), hits mostly inhibitors; active means well fitted inhibition curve with a large enough effect; inconclusive means small, poorly fitted or top-dose-only effect; inactive means no such curve, though single readings can be large or run the other way; tested in mouse RAW 264.7 cells; further: nearly all actives have a fitted effect of over 55% in size
Of the large screens only hits and unclear results are named; the others gave an inactive call. A selection: hits, their analogues and other compounds. The true share with any hit is near 5.8%. Unless noted, the call rests on the fitted dose curve; in most records, active means well fitted curve in the direction sought with a large enough effect; inconclusive means small, poorly fitted or top-dose-only effect, or another doubt; inactive means no such curve, though single readings can be large; an effect the other way counts as inactive or inconclusive.

COC(=O)[C@H](C)[C@H](CC(C)C)NC(=O)[C@H](C)[C@H](CC(C)C)NC(=O)c1ccccn1	none (no result: TRPV1 potentiator, TRPV1 agonist, uPA generation)
CCCCCCC(=O)Cc1cc(OC)c(OC)cc1/C=C(/C(C)=O)C(=O)OC	none (no result: TRPV1 potentiator, TRPV1 agonist, uPA generation)
Cc1ccccc1-n1c(-c2csc3ccccc23)n[nH]c1=S	Gal4-VP16 FLuc inconclusive, RORgamma inh 1.1µM
COc1ccccc1CNc1cc(-c2ccccc2OC)ncn1	none (no result: TRPV1 potentiator, TRPV1 agonist, uPA generation)
CCCC[C@]12Cc3cc(C#N)ccc3C(O1)c1c(cc(C)n(-c3ccccc3)c1=O)O2	none (no result: uPA generation)
Cc1ccc(C(=O)N2CC(C)CC(C)C2)cc1S(=O)(=O)N1CCCCC1 (stereo not drawn)	TRPV1 agonist inconclusive (no result: Gal4-VP16 FLuc, RORgamma inh)
C=CC[N+]1([C@H]2C[C@H]3[C@@H]4CC[C@H]5C[C@H](O)[C@@H](N6CCOCC6)C[C@]5(C)[C@H]4CC[C@]3(C)[C@H]2OC(C)=O)CCCC1	none (no result: TRPV1 potentiator, TRPV1 agonist, uPA generation)
CCCCC[C@H](O)/C=C\[C@H]1[C@H](C/C=C\CCCC(=O)O)[C@@H](O)C[C@H]1O (tested in a mixture with another compound)	none (no result: TRPV1 potentiator, TRPV1 agonist, uPA generation)
CCN1CCN(C(=S)NC(=O)c2cccc(Br)c2)CC1	none (no result: Gal4-VP16 FLuc, TRPV1 potentiator, RORgamma inh, TRPV1 agonist)
OC[C@H]1NC[C@@H](O)[C@@H](O)[C@@H]1O	none (no result: TRPV1 potentiator, TRPV1 agonist, uPA generation)
COCCn1c(=O)c(-c2ccccc2)nc2cnc(OC)nc21	none (no result: TRPV1 potentiator, TRPV1 agonist, uPA generation)
CN1CCC(Nc2ncc3ncnc(Nc4ccc(F)c(Cl)c4)c3n2)CC1	none (no result: TRPV1 potentiator, TRPV1 agonist, uPA generation)
O=C1C=CC2(OCCCO2)C(Br)=C1	none (no result: TRPV1 potentiator, TRPV1 agonist, uPA generation)
COCCNC(=S)N/N=C(\C)c1cccc(C(F)(F)F)c1	Gal4-VP16 FLuc 5µM, RORgamma inh 2.5µM, TRPV1 agonist inconclusive
Cc1ccc(C(C)C)c(OCc2ccc(C(=O)N/N=C/c3ccc(C(=O)O)cc3)cc2)c1	Gal4-VP16 FLuc inconclusive
Cc1cccc(C2=NN(c3ccccc3)[C@H](CO)[C@H]2c2ccc(Cl)cc2)c1	Gal4-VP16 FLuc 40µM (no result: TRPV1 potentiator, TRPV1 agonist)
CC(C)(C)OC(=O)C[C@@H]1C/C=C\C[C@H](CC(=O)NCCO)C(=O)NC[C@@H](c2ccccc2)OC1=O	none (no result: Gal4-VP16 FLuc, TRPV1 potentiator, RORgamma inh, TRPV1 agonist)
Cc1cc(C)n2nc(C(=O)N/N=C/c3c4ccccc4cc4ccccc34)nc2n1	Gal4-VP16 FLuc 18µM, RORgamma inh 35µM
Cc1nn(Cc2ccc(C(=O)N3CCCC3)o2)c(C)c1[N+](=O)[O-]	none (no result: Gal4-VP16 FLuc, RORgamma inh)
CC(NC(=O)Nc1cccc(Cl)c1)C(c1cccs1)N1CCCC1 (stereo not drawn)	none
CC(C)Cn1c(Cc2ccccc2)n[nH]c1=S	RORgamma inh 4.5µM (no result: uPA generation)
COc1ccc(C(=O)NC(=S)Nc2ccccc2N2CCOCC2)cc1Br	Gal4-VP16 FLuc 6.3µM, RORgamma inh 6.3µM
Cc1cc(C)c2ccc3c(C)c(C)nc3c2[nH]1	none
CCN(CC)c1ccc2c(Cl)c(Br)c(=O)oc2c1	Gal4-VP16 FLuc 4µM, RORgamma inh inconclusive (no result: TRPV1 potentiator, TRPV1 agonist)
CC(C)COc1cccc(C(=O)Nc2ccc(N3CCOCC3)cc2N2CCOCC2)c1	none (no result: Gal4-VP16 FLuc, RORgamma inh)
CC/C=C/[C@@H](c1ccccc1)[C@H](C)C(O)CC(=O)SC(C)(C)C (stereo partly drawn)	none (no result: TRPV1 potentiator, TRPV1 agonist, uPA generation)
CCOC(=O)c1c(C)cc(O)c(C=O)c1O	Gal4-VP16 FLuc inconclusive, RORgamma inh 11.2µM (no result: TRPV1 potentiator, TRPV1 agonist, uPA generation)
Cc1ccc(S(=O)(=O)NC(=O)N2CCCC2)cc1	none (no result: Gal4-VP16 FLuc, TRPV1 potentiator, RORgamma inh, TRPV1 agonist)
S=C1NCN(C2CCCCC2)CN1c1ccccc1	Gal4-VP16 FLuc inconclusive, TRPV1 potentiator inconclusive, RORgamma inh 22.4µM
Cc1ccc(NC(=O)C(=O)NCCCN2CCCC2=O)c(C)c1	none (no result: Gal4-VP16 FLuc, RORgamma inh)
Cc1ccc(-c2cc(C(=O)NN=C3CCCC3)c3ccccc3n2)cc1	Gal4-VP16 FLuc inconclusive, RORgamma inh 13µM
Cc1ccc2nc(N(CCCN(C)C)C(=O)c3cc(-c4cccs4)nc4ccccc34)sc2c1	Gal4-VP16 FLuc inconclusive, RORgamma inh 14µM, uPA generation inconclusive
Cc1ccc(/C=N/NC(=O)Cc2c[nH]c3ccccc23)c(C)c1	TRPV1 agonist inconclusive
Cn1c(=O)c2ncn(CC(=O)Nc3cccc(-c4nc5ccccc5s4)c3)c2n(C)c1=O	none
O=C(Nc1cnc2sccn2c1=O)c1ccccc1Cl	Gal4-VP16 FLuc inconclusive, TRPV1 potentiator inconclusive, RORgamma inh 7.1µM
Cc1ccc(OC(=O)CCc2c(C)nc3ncnn3c2C)cc1	none (no result: uPA generation)
Cc1ccc(C)c(NC(=O)CN(C)C(=O)/C=C/c2ccco2)c1	none
COc1ccc(/C(O)=C(\C#N)c2nc3ccccc3n2C)cc1OC	Gal4-VP16 FLuc 18µM, RORgamma inh 7.1µM (no result: uPA generation)
Cc1cccc(NC(=S)NN2CCN(C)CC2)c1C	none
C/C(=N\NC(=O)c1ccc(F)cc1)c1ccccn1	Gal4-VP16 FLuc 0.4µM, RORgamma inh 0.25µM, uPA generation inconclusive
O=C(c1cc(-c2ccc(Cl)cc2Cl)on1)N1CCN(C(=O)c2ccco2)CC1	none
Cc1c(NC(=O)C(C)Sc2nnc(-c3ccccc3)o2)c(=O)n(-c2ccccc2)n1C (stereo not drawn)	none
CCN(CC)c1ccc2c(C)c(Cl)c(=O)oc2c1	none
O=C(N/N=C/c1cc([N+](=O)[O-])ccc1O)c1cccc(NC(=O)c2cccc(Cl)c2)c1	Gal4-VP16 FLuc inconclusive, RORgamma inh 4.5µM
Cc1cc(C(=O)N/N=C\c2ccc(COc3ccc([N+](=O)[O-])cc3)o2)ccc1[N+](=O)[O-]	Gal4-VP16 FLuc inconclusive, RORgamma inh 11µM
Cc1cccc(C2=NN(c3ccccc3)[C@H](CO)[C@H]2c2ccc(F)cc2)c1	none (no result: TRPV1 potentiator, TRPV1 agonist)
Nc1nc2ccccc2n1/N=C/c1ccc2c(c1)OCO2	Gal4-VP16 FLuc inconclusive, RORgamma inh 10µM
Fc1ccc(NC(=S)NCCc2ccc(Cl)cc2)cc1	Gal4-VP16 FLuc 3.2µM, RORgamma inh 1.1µM, TRPV1 agonist inconclusive
CCCC(=O)N(CCc1ccc(OC)cc1)Cc1nc2ccccc2c(=O)[nH]1	Gal4-VP16 FLuc inconclusive, RORgamma inh 10µM
COc1ccc(CN2CCN(C(=O)CN3C(=O)C4C5C=CC(C5)C4C3=O)CC2)c(OC)c1OC (stereo not drawn)	Gal4-VP16 FLuc 6.3µM
O=C(Nc1nc(-c2ccc(F)cc2)cs1)c1cnccn1	Gal4-VP16 FLuc inconclusive, RORgamma inh 2.2µM
CCN(CC)c1ccc(/C=N/NC(=O)C(O)c2ccccc2)cc1 (stereo not drawn)	none
CCOc1cccc(/C=N/NS(=O)(=O)c2ccc(C)c([N+](=O)[O-])c2)c1O	Gal4-VP16 FLuc 3.16µM, RORgamma inh inconclusive
COC(=O)c1sccc1NC(=O)c1cc(-c2cc(C)ccc2C)nc2ccccc12	none (no result: uPA generation)
COC(=O)c1ccc([C@H]2CC(=O)O2)cc1	RORgamma inh inconclusive, uPA generation 4.5µM
O=C1/C(=C/c2cccnc2)CC/C1=C\c1cccnc1	none
CC1(C)CC(=O)C2=C(C1)Nc1ccccc1NC2	RORgamma inh 13µM
CC1(c2cccc(Br)c2)NC(=O)N(CC(=O)Nc2ccc(F)cc2)C1=O (stereo not drawn)	TRPV1 agonist inconclusive
S=C(Nc1cccnc1)NC1CCCCCCC1	Gal4-VP16 FLuc 22.4µM, RORgamma inh inconclusive, TRPV1 agonist inconclusive
CCOC(=O)N1CCN(C(=O)C(NC(=O)c2ccc(CC)cc2)C(C)C)CC1 (stereo not drawn)	RORgamma inh inconclusive
